Source: PubChem BioAssay (EPA / NIEHS)
Some compounds were tested as several samples or in several runs, with calls that do not always agree. Activity calls are given as the source filed them. How the source made its calls: active means hit-call score of the fitted dose curve at least 0.9, where 1 is the maximum; inactive means score below 0.9.

These compounds were tested on Actin alpha 1 (ACTA1), ACTA1 (gene 58) (assay: BSK_MyoF_ACTA1: BioMAP Diversity Plus: MyoF Assay for Actin alpha 1 (ACTA1) Biomarker Activity (AID 2284244)). Conditions: primary human lung fibroblasts.
Method: BSK_MyoF is a cell-based, multiplexed-readout assay that uses lung fibroblasts, […], with measurements taken at 24 hours after chemical dosing in a microplate: 96-well plate.BSK_MyoF_ACTA1 is an assay component measured in the BSK_MyoF assay. It measures a-SMA antibody related to regulation of gene expression using ELISA technology.Data from the assay component BSK_MyoF_ACTA1 was analyzed at the endpoint, BSK_MyoF_ACTA1, in the positive analysis fitting direction relative to DMSO as the negative control and baseline of activity. Using a type of binding reporter, gain or loss-of-signal activity can be used to understand protein changes. To generalize the intended target to other relatable targets, this assay endpoint is annotated to the 'cell adhesion molecules' intended target family, where the subfamily is 'actin'.
The levels of cell surface (or secreted, indicated by the prefix "s") biomarker endpoints were measured by ELISA. Overt cytotoxicity to cells in confluent adherent cultures (all systems other than the BT system) was assessed by measuring total protein levels using sulforhodamine B (SRB) staining in parallel cultures at the time of biomarker measurements, indicated as SRB endpoints. For proliferation assays for adherent cell types, individual cell types are cultured at sub-confluence and relative cell numbers quantified by SRB staining at time points optimized for each system (48 h: 3C and CASM3C systems; 72 h: BT and HDF3CGF systems; 96 h: SAg system). SRB was performed by staining cells with 0.1% SRB after fixation with 10% TCA and reading wells at 560 nm.Viability and proliferation of PBMC (T cells) was quantified by Alamar Blue reduction for the SAg and BT systems. For PBMC viability (referred to as PBMC Cytotoxicity within the assay endpoint names), cells were plated (75,000/well in a 96-well plate) and then chemical samples added for 1 h before addition of activators, SEB and TSST-1 (20 ng/mL final concentration each). Cells were incubated for 90 h. Then, Alamar Blue (20 uL/well) (Invitrogen, Cat DAL1100) was added for 6 h, and the plates were read with a fluorescence microplate reader at 546/580 nm (excitation/emission). For PBMC proliferation, cells were plated and activated as above but incubated for only 16 h prior to addition of Alamar Blue. Plates were read after 6 h.

Row | SMILES | outcome | AC50
1 | O=C1c2ccc(O)c(O)c2C(=O)c2c(O)ccc(O)c21 | inactive | 
2 | C[C@]12CC[C@@H]3c4ccc(O)cc4CC[C@H]3[C@@H]1C[C@@H](O)[C@@H]2O | inactive | 
3 | CCCCCCCCCCCCCCCCCC[N+](C)(C)Cc1ccccc1 |  | 2.7 µM (active)
4 | O=C1OC2(c3ccccc31)c1cc(I)c(O)c(I)c1Oc1c2cc(I)c(O)c1I | inactive | 
5 | COc1cccc(O)c1 | inactive | 
6 | CC1=NN(c2ccccc2)C(=O)C1 | inactive | 
7 | O=C(NCc1ncc(C(F)(F)F)cc1Cl)c1c(Cl)cccc1Cl | inactive | 
8 | O=C(CC(=O)C(F)(F)C(F)(F)C(F)(F)F)c1cccs1 | inactive | 7.95 µM (active)
9 | O=P(O)(O)CCC(F)(F)C(F)(F)C(F)(F)C(F)(F)C(F)(F)C(F)(F)F | inactive | 
10 | COC1=CC(=O)C[C@@H](C)[C@]12Oc1c(Cl)c(OC)cc(OC)c1C2=O | inactive | 
11 | COCN(COC)c1nc(N(COC)COC)nc(N(COC)COC)n1 | inactive | 
12 | C=CC(=O)OCCC(F)(F)C(F)(F)C(F)(F)C(F)(F)C(F)(F)C(F)(F)C(F)(F)C(F)(F)F | inactive | 
13 | Cc1ccc(N=Nc2c(O)ccc3ccccc23)c(C)c1 | inactive | 
14 | CC[N+](CC)(CC)Cc1ccccc1 | inactive | 
15 | O=C(NO)c1ccccc1 | inactive | 
16 | Oc1cc2ccccc2cc1O | inactive | 
17 | CN(C)c1ccc(C(=C2C=CC(=[N+](C)C)C=C2)c2ccccc2)cc1 |  | 1.06 µM (active)
18 | O=C(O)CCC(F)(F)C(F)(F)C(F)(F)C(F)(F)C(F)(F)F | inactive | 
19 | O=C(O)C(F)(F)OC(F)(F)C(F)(F)OC(F)(F)C(F)(F)OC(F)(F)C(F)(F)C(F)(F)C(F)(F)F | inactive | 4.11 µM (active)

Row | SMILES | outcome | AC50
20 | Clc1ccc(Nc2nnc(Cc3ccncc3)c3ccccc23)cc1 | inactive | 
21 | OCC(F)(F)C(F)(F)C(F)(F)C(F)(F)C(F)(F)C(F)(F)C(F)(F)C(F)(F)C(F)(F)C(F)(F)C(F)(F)F | inactive | 
22 | O=S(=O)(O)C(F)(F)C(F)(F)C(F)(F)C(F)(F)C(F)(F)C(F)(F)C(F)(F)C(F)(F)C(F)(F)C(F)(F)F | inactive | 
23 | NC(=NCCCCCCN=C(N)/N=C(\N)Nc1ccc(Cl)cc1)/N=C(\N)Nc1ccc(Cl)cc1 |  | 4.86 µM (active)
24 | C=COC(=O)C(C)(C)CCCCCC |  | 34.3 µM (active)
25 | COc1cc(OC)nc(NC(=O)NS(=O)(=O)Nc2ccccc2C(=O)N(C)C)n1 | inactive | 
26 | O=P(O)(O)CCC(F)(F)C(F)(F)C(F)(F)C(F)(F)C(F)(F)C(F)(F)C(F)(F)C(F)(F)F | inactive | 
27 | CC(C)(C)c1ccc(O)c(O)c1 |  | 29.6 µM (active)
28 | CCOC(=O)CN[C@@H](C(=O)N1CC[C@H]1C(=O)NCc1ccc(/C(N)=N/O)cc1)C1CCCCC1 | inactive | 
29 | CN(Cc1cnc2nc(N)nc(N)c2n1)c1ccc(C(=O)N[C@@H](CCC(=O)O)C(=O)O)cc1 | inactive | 
30 | CN(CCO)S(=O)(=O)C(F)(F)C(F)(F)C(F)(F)C(F)(F)C(F)(F)C(F)(F)C(F)(F)C(F)(F)F | inactive | 
31 | C=CC(=C)CC/C=C(\C)CCC=C(C)C | inactive | 
32 | CCCCCc1ccc(O)cc1 |  | 11.3 µM (active)
33 | Cc1cccc2c1ccc1ccccc12 | inactive | 
34 | CCCCC(CC)C(=O)OCCOCCOCCOCCOC(=O)C(CC)CCCC (stereo not given) | inactive | 
35 | C=CC(C)(CCC=C(C)C)OC(C)=O (stereo not given) | inactive | 
36 | Cc1ccc(C(=O)c2ccccc2)cc1 |  | 20 µM (active)
37 | OCCN1CN(CCO)CN(CCO)C1 | inactive | 
38 | O=C(O)CCC(F)(F)C(F)(F)C(F)(F)C(F)(F)C(F)(F)C(F)(F)F | inactive | 
